# Laboratory results from publication PMC4336329 (PLoS ONE, 2015).
# Screen size: about 310,000 compounds; about 14,000 (4.5%) showed an effect of 50% or more. The effect is printed as a negative number. For the sample, strong results were picked, then their nearest neighbours and some compounds at random. *1 amine or outer side, *2 acyl side, *3 side chain or, on linkers, in order; H or OH if unused. Where a SMILES comes first, the peptide text is derived from it. Bridges are numbered along the chain shown (N, C = ends). [ ]: non-standard residue; d: D form. ξ: configuration not given here. hSer(Ph(2-I,4-NO2,6-CO)) = O=C([C@H](CCOc1c(I)cc([N+](=O)[O-])cc1C(=O)[*:3])N[*:1])[*:2]; ξD = NC(CC(=O)O)C(=O)O
# Target: human ether-à-go-go-related gene (hERG) potassium channel (human, UniProt Q12809)
# Sequence (Q12809 whole entry, looked up): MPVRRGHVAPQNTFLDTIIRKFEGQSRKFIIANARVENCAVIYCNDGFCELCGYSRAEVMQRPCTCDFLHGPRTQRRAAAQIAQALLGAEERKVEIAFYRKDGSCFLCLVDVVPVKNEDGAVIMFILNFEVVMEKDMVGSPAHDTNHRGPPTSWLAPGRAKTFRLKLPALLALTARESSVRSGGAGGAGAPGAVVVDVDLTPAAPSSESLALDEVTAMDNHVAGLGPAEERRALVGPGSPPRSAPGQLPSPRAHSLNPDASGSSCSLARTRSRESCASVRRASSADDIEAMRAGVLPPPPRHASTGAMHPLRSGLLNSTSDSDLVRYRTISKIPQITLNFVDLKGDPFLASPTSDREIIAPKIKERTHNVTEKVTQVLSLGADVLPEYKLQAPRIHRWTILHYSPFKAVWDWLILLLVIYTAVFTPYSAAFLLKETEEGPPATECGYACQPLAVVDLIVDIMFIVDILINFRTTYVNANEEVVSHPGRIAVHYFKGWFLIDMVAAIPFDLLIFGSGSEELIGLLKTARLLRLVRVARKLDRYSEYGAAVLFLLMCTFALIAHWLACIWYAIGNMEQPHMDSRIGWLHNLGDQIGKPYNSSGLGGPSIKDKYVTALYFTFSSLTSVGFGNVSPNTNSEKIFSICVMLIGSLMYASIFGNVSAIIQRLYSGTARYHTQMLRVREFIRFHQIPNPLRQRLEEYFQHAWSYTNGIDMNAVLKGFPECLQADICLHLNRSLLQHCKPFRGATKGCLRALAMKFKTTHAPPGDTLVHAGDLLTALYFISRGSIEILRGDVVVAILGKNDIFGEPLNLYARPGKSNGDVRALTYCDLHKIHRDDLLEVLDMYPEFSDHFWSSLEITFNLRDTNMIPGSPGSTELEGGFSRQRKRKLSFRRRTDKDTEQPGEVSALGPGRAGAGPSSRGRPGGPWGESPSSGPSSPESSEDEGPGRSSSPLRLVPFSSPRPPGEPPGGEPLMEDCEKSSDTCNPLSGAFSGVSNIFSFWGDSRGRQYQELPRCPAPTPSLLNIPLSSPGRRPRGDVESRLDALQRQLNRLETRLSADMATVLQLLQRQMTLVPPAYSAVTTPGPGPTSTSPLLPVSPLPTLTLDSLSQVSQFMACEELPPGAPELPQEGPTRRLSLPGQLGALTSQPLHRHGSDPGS
# Assay: primary screen, population patch clamp on CHO cells stably expressing hERG; higher = less effect of the substance
# 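Note: peak tail current of the secondary pulse compared with the same well before compound.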
row,Structure (SMILES),"hERG current change (%, negative = inhibition) at 10uM"
1,CN(C)c1ccc(C(=O)/C=C/c2ccccc2)cc1,8.65%
2,C/C(=N\NC(=O)c1ccc(Cl)cc1)c1ccc(Br)s1,2.93%
3,CC(C)CNC(=O)COC(=O)CCC(=O)c1ccc(F)cc1,6.45%
4,C=CCS(=O)(=O)N1CCCC(N(C)CCc2ccc(OC)c(OC)c2)C1 (stereo not shown),-16.1%
5,CN(C)CCCN(C(=O)c1ccc(Br)s1)c1nc2cc3c(cc2s1)OCO3.Cl,-52%
6,O=C(NN1CCOCC1)c1ccc(F)cc1,1.47%
7,O=C(CSc1nnc2c(Cl)cc(Cl)cn12)N1CCN(c2ccc(F)cc2)CC1,-51.5%
8,Cc1cc(C(=O)Nc2ccc(F)cc2C)n(-c2ccccc2)n1,12.6%
9,Cc1cc(C)cc(N=C2NC(=O)CS2)c1,0.159%
10,CC(CCN1CCOCC1)c1ccccc1 (stereo not shown),21.9%
11,COc1cccc(CC2(CO)CCN(C(=O)NCCc3ccccc3)CC2)c1,0.136%
12,O=C(/C=C/c1ccc([N+](=O)[O-])cc1)NCCSCc1ccco1,-61.3%
13,COc1ccc(S(=O)(=O)N2CCCCCC2)cc1C(=O)N(C)CCOc1ccc(Cl)cc1,-47.7%
14,Cc1cc(C)cc(N(CC(=O)Nc2ccccc2-c2ccccc2)S(=O)(=O)c2ccccc2)c1,13.1%
15,COc1cc(CNc2ccccc2)c([N+](=O)[O-])cc1OC.O=C(O)C(=O)O,-3.72%
16,COc1ccccc1CNC(=O)CCC(=O)N1C[C@H]2C[C@@H](C1)c1cccc(=O)n1C2,-5.65%
17,CCOc1ccccc1NC(=O)CN1CCC(NC(=O)c2ccccc2C)CC1,-59.4%
18,COC(=O)Cn1cc(/C=C/c2cc[n+](C)cc2)c2ccccc21.[I-],5.7%
19,COc1cccc(-c2cc(C(=O)NC3CCCC3)c3ccccc3n2)c1,-36.8%
20,O=C(Nc1ccc(Cl)cc1C(=O)N1CCCC1)c1cccc([N+](=O)[O-])c1,-12%
21,Cn1c(SCc2ccccc2Cl)nc(C(F)(F)F)cc1=O,1.65%
22,COC(=O)c1cc(-c2c(-c3ccc4c(c3)OCO4)noc2-c2ccsc2)cc([N+](=O)[O-])c1,10.7%

row,Structure (SMILES),"hERG current change (%, negative = inhibition) at 10uM"
1,O=C(COc1cccnc1[N+](=O)[O-])N1N=C(c2ccc(Cl)cc2)CC1c1ccco1 (stereo not shown),16.9%
2,Cc1ccc(S(=O)(=O)CCC(=O)N2CCN(c3ccc([N+](=O)[O-])cc3)CC2)cc1,-70.8%
3,Cc1ccc(C)c(CN2CCC(n3nnc4cc(F)ccc43)CC2)c1,-21.2%
4,COc1ccc(CNC(=O)C2CCN(S(=O)(=O)c3ccc4c(c3)NC(=O)CO4)CC2)cc1,16.7%
5,CN(C)CCN(C(=O)CCc1ccccc1)c1nc2c(F)cc(F)cc2s1.Cl,-33.4%
6,CCOc1ccc(NC(=O)C(=O)NCC2CCCN2CC)cc1 (stereo not shown),-16.4%
7,O=C(CCN1CCN(CCO)CC1)Nc1ccc(Br)cc1,1.76%
8,COCCn1c(C)cc(C(=O)Cn2nc(C(=O)O)c3ccccc3c2=O)c1C,-3.4%
9,Cc1cccc(OCC(=O)N2CCN(Cc3ccc([N+](=O)[O-])cc3)CC2)c1.O=C(O)C(=O)O,-73%
10,O=C1NN(c2cccc(Br)c2)C(=O)/C1=C/c1ccc(-c2cc([N+](=O)[O-])ccc2O)o1,-9.65%
11,CCn1c(=O)cc(SCC(=O)N2CCN(c3ccccc3OC)CC2)c2ccccc21,-52%
12,Cc1ncc(CO)c2cc(C(N)=O)c(=Nc3ccccc3)oc12,-27.7%
13,"C[C@@H]1NC(=O)[C@H](CC(N)=O)NC(=O)c2cc([N+](=O)[O-])cc(I)c2OCC[C@@H](C(=O)NC(CC(=O)O)C(N)=O)NC1=O (stereo partly shown) (NA[hSer(Ph(2-I,4-NO2,6-CO))][ξD]-NH2; lactam N-3)",6.03%
14,COc1ccc(CNC(=O)C2CC(c3ccccc3[N+](=O)[O-])=NO2)cc1 (stereo not shown),-27.7%
15,CCOc1ccc2[nH]c3c(NCCO)ncnc3c2c1,23.1%
16,Nc1nc(NCc2ccccc2)nc(NCc2ccccc2)c1[N+](=O)[O-],16.2%
17,CCN(CC)S(=O)(=O)c1ccc(C(=O)OCC(=O)NCCN2C(=O)CSC2=O)cc1,-14.4%
18,CCC(CO)N=CC1=C(O)CC(c2ccccc2)CC1=O (stereo not shown),17.1%
19,Cc1ccc(C(=O)N/C(=C/c2cccs2)C(=O)N2CCCCCC2)cc1,-46%
20,COc1ccc(NC(=O)CS(=O)CC(=O)NCC2OCCc3ccccc32)cc1 (stereo not shown),16.2%
21,CCOC(=O)C1CCN(S(=O)(=O)c2ccc(Cl)nc2)CC1,-2.6%
